Laboratory results published in PubChem BioAssay (Tox21).
Where “and” joins values, the source holds several entries; their conditions need not be identical. Identical values can stand only once. Inconclusive results are not listed. A call without a number means that no potency is given here. A structure can be active in one record and inactive in another. Calls of active or inactive are those of the source. Calls come from the whole dose curve; as a rule, active = well fitted cell-killing curve with a large enough effect in the repeat runs; inconclusive = weak or mixed curves, or effect the other way; inactive = no such curve, though single readings can be large or run the other way.

Assay: qHTS assay to identify small molecule agonists of the vitamin D receptor (VDR) signaling pathway - cell viability counter screen (AID 743224)
Conditions: VDR-bla HEK293T viability, CellTiter-Glo luminescence, 16 h; series mostly up to 62.6 µM
Summary of the method: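 Luminescence from CellTiter-Glo, read after 30 min at room temperature, reports viability of VDR-bla cells treated with compounds for 16 h at 37C in the wells used for the beta-lactamase FRET read.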
Note: nearly all actives have a fitted effect of over 50% in size.
Potency is the fitted concentration of half-maximal effect.

Structure (SMILES) | Potency | activity change, negative = cytotoxicity
Cc1cccc(O)c1C | inactive | –
CCOC(=O)C(C)C(C)=O (stereo unspecified) | inactive | –
CO[Si](OC)(OC)c1ccccc1 | inactive | –
CCN(CC)C(=O)Nc1ccc(OCC(O)CNC(C)(C)C)c(C(C)=O)c1 (stereo unspecified) | inactive | –
CC(C)(C)NCC(O)COc1ccccc1OCC1CCCO1 (stereo unspecified) | inactive | –
COC(=O)c1cccc(C(=O)OC)c1 | inactive | –
CC(C)(C)NCC(O)c1cc(O)cc(O)c1 (stereo unspecified) | inactive | –
O=Cc1ccc(Cl)cc1 | inactive | –
CC1COc2c(N3CCN(C)CC3)c(F)cc3c(=O)c(C(=O)O)cn1c23 (stereo unspecified) | inactive | –
O=C(Oc1ccccc1)c1ccccc1O | inactive | –
C=CS(=O)(=O)O | inactive | –
CC(=O)OCC1=C(C(=O)O)N2C(=O)[C@@H](NC(=O)Cc3cccs3)[C@H]2SC1 | inactive | –
NNCCc1ccccc1 | inactive | –
O=C(Cl)c1cccc(C(=O)Cl)c1 | inactive | –
COC(=O)/C=C/c1ccccc1 | inactive | –
O=c1n(CC2CO2)c(=O)n(CC2CO2)c(=O)n1CC1CO1 (stereo unspecified) | inactive | –
O=C(O)Cn1cnnn1 | inactive | –
CN1C(=O)c2ccc([N+](=O)[O-])cc2C1=O | inactive | –
Cc1cccc([N+](=O)[O-])c1C(=O)O | inactive | –

Structure (SMILES) | Potency | activity change, negative = cytotoxicity
Cc1scc2c1N(C(=O)CN1CCN(C)CC1)c1ccccc1NC2=O | inactive | –
CC(C)(C)NC(=O)[C@@H]1CN(Cc2cccnc2)CCN1C[C@@H](O)C[C@@H](Cc1ccccc1)C(=O)N[C@H]1c2ccccc2C[C@H]1O | inactive | –
C/C=C/c1ccc(OCC)c(O)c1 | inactive | –
CC(C)C(=O)c1c(C(C)C)nn2ccccc12 | inactive | –
CCC[C@H](N[C@@H](C)C(=O)N1[C@H](C(=O)O)C[C@@H]2CCCC[C@@H]21)C(=O)OCC | inactive | –
NC(Cc1ccc(Cl)cc1)C(=O)O (stereo unspecified) | – | 2.72% [at 0.55 µM] (inactive)
O=C1NCC2(CCN(CCc3ccccc3)CC2)O1 | inactive | –
CC1COC(=O)O1 (stereo unspecified) | inactive | –
CCCN[C@H]1CCc2nc(N)sc2C1 | inactive | –
C[N+]1([O-])CCOCC1 | inactive | –
CC(C)CCOCc1ccccc1 | inactive | –
O=C(O)c1cccc(C(=O)O)c1 | inactive | –
COc1cc(C(=S)N2CCOCC2)ccc1O | inactive | –
CCCNC(C)C(=O)Nc1ccccc1C (stereo unspecified) | inactive | –
c1ccc2n[nH]nc2c1 | inactive and 38.9 µM (active) | –
CC1=C(C=O)C(C)(C)CC=C1 | inactive | –
CCOc1ccccc1C(N)=O | inactive | –
O=C(O)CCc1ccccc1 | inactive | –
CC(N)=O | inactive | –

Assay: qHTS assay to identify small molecule antagonists of the vitamin D receptor (VDR) signaling pathway - cell viability counter screen (AID 743225)
Conditions: VDR-bla HEK293T viability, CellTiter-Glo luminescence, 16 h; series mostly up to 61 µM
Summary of the method: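 Cells (VDR-UAS-bla HEK 293T) are plated, rested 4 h at 37C, dosed with compound and 3 nM final 1-alpha,25-dihydroxy vitamin D3, and incubated 16 h. Viability is taken from CellTiter-Glo luminescence in the reporter wells.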

Structure (SMILES) | Potency | viability change, negative = cytotoxic
Cc1cccc(O)c1C | inactive | –
CCOC(=O)C(C)C(C)=O (stereo unspecified) | inactive | –
CO[Si](OC)(OC)c1ccccc1 | inactive | –
CCN(CC)C(=O)Nc1ccc(OCC(O)CNC(C)(C)C)c(C(C)=O)c1 (stereo unspecified) | inactive | –
CC(C)(C)NCC(O)COc1ccccc1OCC1CCCO1 (stereo unspecified) | inactive | –
COC(=O)c1cccc(C(=O)OC)c1 | inactive | –
CC(C)(C)NCC(O)c1cc(O)cc(O)c1 (stereo unspecified) | 1.9 nM (active) | –
O=Cc1ccc(Cl)cc1 | inactive | –
CC1COc2c(N3CCN(C)CC3)c(F)cc3c(=O)c(C(=O)O)cn1c23 (stereo unspecified) | inactive | –
O=C(Oc1ccccc1)c1ccccc1O | inactive | –
C=CS(=O)(=O)O | inactive | –
CC(=O)OCC1=C(C(=O)O)N2C(=O)[C@@H](NC(=O)Cc3cccs3)[C@H]2SC1 | inactive | –
NNCCc1ccccc1 | inactive | –
O=C(Cl)c1cccc(C(=O)Cl)c1 | inactive | –
COC(=O)/C=C/c1ccccc1 | inactive | –
O=c1n(CC2CO2)c(=O)n(CC2CO2)c(=O)n1CC1CO1 (stereo unspecified) | inactive | –
O=C(O)Cn1cnnn1 | inactive | –
CN1C(=O)c2ccc([N+](=O)[O-])cc2C1=O | inactive | –
Cc1cccc([N+](=O)[O-])c1C(=O)O | inactive | –

Structure (SMILES) | Potency | viability change, negative = cytotoxic
Cc1scc2c1N(C(=O)CN1CCN(C)CC1)c1ccccc1NC2=O | inactive | –
CC(C)(C)NC(=O)[C@@H]1CN(Cc2cccnc2)CCN1C[C@@H](O)C[C@@H](Cc1ccccc1)C(=O)N[C@H]1c2ccccc2C[C@H]1O | inactive | –
C/C=C/c1ccc(OCC)c(O)c1 | inactive | –
CC(C)C(=O)c1c(C(C)C)nn2ccccc12 | inactive | –
CCC[C@H](N[C@@H](C)C(=O)N1[C@H](C(=O)O)C[C@@H]2CCCC[C@@H]21)C(=O)OCC | inactive | –
NC(Cc1ccc(Cl)cc1)C(=O)O (stereo unspecified) | – | -8.18% [at 0.628 µM] (inactive)
O=C1NCC2(CCN(CCc3ccccc3)CC2)O1 | inactive | –
CC1COC(=O)O1 (stereo unspecified) | inactive | –
CCCN[C@H]1CCc2nc(N)sc2C1 | inactive | –
C[N+]1([O-])CCOCC1 | inactive | –
CC(C)CCOCc1ccccc1 | inactive | –
O=C(O)c1cccc(C(=O)O)c1 | inactive | –
COc1cc(C(=S)N2CCOCC2)ccc1O | inactive | –
CCCNC(C)C(=O)Nc1ccccc1C (stereo unspecified) | inactive | –
c1ccc2n[nH]nc2c1 | inactive | –
CC1=C(C=O)C(C)(C)CC=C1 | inactive | –
CCOc1ccccc1C(N)=O | inactive | –
O=C(O)CCc1ccccc1 | inactive | –
CC(N)=O | inactive | –
